Most compounds without a hit are left out; they make up all but 7.5% or so of the library.
HCV inhibitor: inhibitors of hepatitis C virus infection; Huh7.5.1 HCVcc-Cre infection, luciferase reporter, 44 h; Potency, µM (top dose mostly 41.8 µM), for inactives: at the highest dose activity change, negative = inhibition, usual class: inhibitors; 340,000 tested, 3.4% active; note: potency is the fitted concentration of half-maximal effect
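A cell-based infection assay in which seeded cells (1,000 per well) receive test compound after 4 h, are inoculated with HCVcc-Cre at approximately 0.5 moi, and are incubated 44 h before luminescence detection.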
FBPA Giardia inh: Giardia lamblia aldolase inhibition. Potency, µM (titrated, usually from 59.6 µM), inactives show at the highest dose activity, negative = inhibition, hits mostly inhibitors. AID 2451. purified Giardia FBPA. 290,000 tested, 0.71% active; note: potency is the fitted concentration of half-maximal effect; nearly all actives have a fitted effect of over 55% in size
Target sequence (A8B2U2 whole entry, looked up): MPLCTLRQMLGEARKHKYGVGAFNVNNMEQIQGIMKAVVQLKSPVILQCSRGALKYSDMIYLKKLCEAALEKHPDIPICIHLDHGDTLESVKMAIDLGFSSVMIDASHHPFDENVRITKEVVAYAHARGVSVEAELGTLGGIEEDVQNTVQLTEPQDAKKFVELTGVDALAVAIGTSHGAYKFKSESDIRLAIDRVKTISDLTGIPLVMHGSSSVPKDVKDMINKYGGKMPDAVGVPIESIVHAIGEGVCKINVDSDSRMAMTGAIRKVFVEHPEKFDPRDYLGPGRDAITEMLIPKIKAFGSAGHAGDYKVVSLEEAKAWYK
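Giardia FBPA (40 nM reagent) was preincubated 10 min at RT with compound (up to 57.5 uM final), then substrate plus GAPDH/TPI/NAD/arsenate coupling system with diaphorase/resazurin was added; resorufin fluorescence (525/598 nm) was read after 20 min.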
HCMV inh: inhibitors of human cytomegalovirus; HFF cells, HCMV-luciferase reporter, 72 h; hits give low values; activity change, negative = inhibition, % at 57.5 µM; 410,000 tested, 4.5% active; in the data active = activity change below about -60%; inconclusive = no clear call, values can overlap the other calls; inactive = above about -39%
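Screen run at 2 compound doses on HFFs infected with reporter HCMV, MOI 1 PFU/cell. Luciferase activity from cell lysates at 72 h post infection gave inhibition relative to buffer-only and Salinomycin wells.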
VACV Venus inh: vaccinia inhibition (Venus reporter); Vaccinia virus Venus reporter expression, fluorescence; Potency, µM (top dose mostly 36.5 µM), for inactives: top-dose activity change, negative = inhibition, most hits filed as inhibitors; 330,000 tested, 0.46% active; AID 720580; calls by dose curve; tested in A549 cells; note: potency is the fitted concentration of half-maximal effect; nearly all actives have a fitted effect of over 30% in size
FMDV inh: foot and mouth disease virus antiviral activity; AID 1159524; FMDV antiviral cell-based qHTS; 410,000 tested, 1.2% active; Potency, µM (titrated, usually from 57.9 µM), without a hit: at the top dose activity change, negative = inhibition, hits mostly inhibitors; calls by dose curve; tested in HEK293T cells; note: read-out not given here; potency is the fitted concentration of half-maximal effect; nearly all actives have a fitted effect of over 45% in size
Vaccinia mCherry: vaccinia inhibition (mCherry reporter). 310,000 tested, 0.63% active. AID 720579. Potency, µM (titrated, usually from 36.5 µM), for the others: top-dose activity change, negative = inhibition, hits mostly inhibitors. Vaccinia virus mCherry reporter infection, fluorescence; calls by dose curve; tested in A549 cells; note: potency is the fitted concentration of half-maximal effect; nearly all actives have a fitted effect of over 35% in size
* hit, by the source's call; i = inactive; ? = inconclusive; nt = not tested or not shown; ! = not confirmed by another sample; [ ] = another dose, or the depositor's remark. Unless noted, calls come from the whole dose curve; as a rule, active = well fitted curve in the direction sought with a large enough effect; inconclusive = small, poorly fitted or top-dose-only effect, or another doubt; inactive = no such curve, though single readings can be large; an effect the other way counts as inactive or inconclusive. % is set by controls: 0 for no effect and ±100 for the full control effect.

SMILES	HCV inhibitor	FBPA Giardia inh	HCMV inh	VACV Venus inh	FMDV inh	Vaccinia mCherry
CCc1nc2ccc(C(=O)NCCOc3ccc(OC)cc3)cn2c1N(CC)CCOC	nt	nt	13	-4%	-1%	7%
O=C(CCCCn1c(=O)c2ccccc2n(Cc2ccc(Cl)cc2)c1=O)NCc1ccco1	13µM*!	6%	42	?	?	nt
COc1ccc(CC(=O)Nc2ccc(C)c(S(=O)(=O)N3CCCCCC3)c2)cc1	?	nt	0	nt	-20%	nt
C=CCn1c(=N)n(CC(=O)c2ccc(Cl)cc2)c2ccccc21	?	-5%	-19	-13%	-10%	?
CCN(CC(=O)NCc1ccc(F)cc1)C(=O)COc1ccc(C)c(C)c1	?	0%	-65*	-6%	8%	i
Cc1[nH]c(C)c(S(=O)(=O)NCc2ccc(F)cc2)c1C(=O)N1CCCC1	15%	nt	-10	-3%[7.34 µM]	14%	-3%[7.34 µM]
NC(N)=N/N=C/c1ccc(OCc2ccccc2)cc1	?	-8%	-96*	-26%	nt	-10%
COc1ccc(CNCC(O)(c2ccc(F)cc2)c2ccc(F)cc2)cc1OC	?	2%	?	nt	?	nt
CC(=O)N1c2ccc(S(=O)(=O)N3CCC(C(=O)Nc4cccc(C)n4)CC3)cc2CC1C (stereo not drawn)	1.3µM*	5%	-87*	nt	-19%	nt
COc1ccc(C#CC2C=CC(Oc3cc(C)cc(C)c3)C(CO)O2)cc1 (stereo not drawn)	nt	0%[12.9 µM]	nt	nt	nt	nt
CCOC(=O)c1c(-c2ccc(C)cc2)csc1NC(=O)c1nc(SCC)ncc1Cl	nt	nt	5	0%	?	-14%
c1ccc2c(c1)C1=NCCN1c1ccccc1-2	nt	nt	-103*	?	-18%	?
COc1ccc(C2=Nn3c(nnc3-c3ccccc3C(F)(F)F)SC2)cc1OC1CCOC1 (stereo not drawn)	nt	nt	13	nt	-11%	nt
Cc1ccc(NCSc2ccc(Cl)cc2)cc1	10µM*	nt	52	-15%	28%	?
CCN(CC)c1ccc(NC(=O)c2ccc(NC(=O)C3CCCO3)cc2)c(C)c1 (stereo not drawn)	-28%	4%	?	nt	-21%	nt
COC(=O)c1sc(NC(=O)c2oc3ccccc3c2C)nc1C	13%	2%	139	2%	17%	nt
CC(C)Cn1c(=O)c2sccc2n2c(CCCC(=O)NCC(C)c3ccccc3)nnc12 (stereo not drawn)	nt	nt	?	-11%	-17%	-14%
O=S(=O)(Nc1ccccc1O)c1cccc2cccnc12	?	-25%	-2	-15%	21%	-23%
COc1ccc(NC(=O)C2CCC(C(C)(C)C)CC2)cc1S(=O)(=O)N1CCOCC1 (stereo not drawn)	?	nt	-7	nt	?	nt
O=C(OCn1ncc(Cl)c(Cl)c1=O)c1ccccc1Cl	4µM*	4%	-103*	nt	10µM*	nt
O=C(CCS(=O)(=O)c1ccccc1)Nc1ncc([N+](=O)[O-])s1	6%	7%	?	?	31%	-12%
O=S(=O)(Nc1ccc(N=Nc2ccc(O)c3ccccc23)cc1)c1ccccc1	?	?	-19	-27%	-19%	?
O=C(CNC(=O)c1cccc(S(=O)(=O)N2CCc3ccccc32)c1)Nc1ccc(F)c(F)c1F	?	nt	-39	-7%	-4%	?
CC(=O)NCc1ccc(C(=O)CCl)cc1	?	-6%	-23	-12%	32µM*	i
Cc1cc(C)c2nc(-c3ccccc3)ccc2c1	nt	nt	-17	-4%	45%	0%
SMILES	HCV inhibitor	FBPA Giardia inh	HCMV inh	VACV Venus inh	FMDV inh	Vaccinia mCherry
COc1cc(C2c3cc4c(cc3C(O)C3COC(=O)C23)OCO4)cc(OC)c1O (stereo not drawn)	nt	5%	nt	?	3%	14µM*
COc1ccc(NS(=O)(=O)c2cc(NC(=O)c3ccco3)ccc2N2CCCCC2)cc1	?	-2%	-76*	?	101%	?
COC(=O)c1ccc(N=c2sc(C(=O)OC)cc(=O)n2C)cc1	11%	5%	21	-8%	32µM*	i
COc1ccc(CN(C)C(=O)[C@H]2O[C@@H](n3ccc(N)nc3=O)[C@H](O)[C@@H]2O)cc1OC	nt	nt	-7	0%	-11%	5%
O=C(C1COc2ccccc2O1)N1CCN(c2ccc(F)cc2)CC1 (stereo not drawn)	5%	4%	6	-6%	nt	-10%
CCn1cc(CCC(=O)NCc2ccccc2OC)c2ccccc21	10µM*	-4%	3	-14%	7%	-14%
Cc1ccc(SCc2ccc(C(=O)NCc3ccncc3)cc2)cc1	-24%	14%	-78*	-19%	nt	-20%
CCOC(=O)N1CCN(C(=O)CSc2nnc(-c3cc(OC)ccc3OC)o2)CC1	10µM*!	-7%	11	-27%	?	-25%
O=C(NC12CC3CC(CC(C3)C1)C2)c1ccc(COc2ccc(Cl)cc2[N+](=O)[O-])o1	8.9µM*	-7%	nt	-40%	?	nt
O=C1C(Cl)=C(NCc2ccco2)C(=O)c2ccccc21	8.9µM*	nt	-86*	?	-18%	?
Cc1ccc(C(=O)NCc2cccnc2)cc1S(=O)(=O)N1CCCCCC1	?	nt	-22	-9%	-27%	i
Fc1ccccc1-c1noc2nc(Oc3cccc(N4CCOCC4)c3)ccc12	nt	nt	-29	nt	nt	nt
C/C(=N\NC(=O)CCc1ccccc1)C1C(=O)c2ccccc2C1=O	1%	8%	-87*	?	38%	?
COc1ccc(NC(=O)Cc2ccccc2F)cc1S(=O)(=O)N1CCCCC1	?	nt	-18	nt	21%	nt
CCn1nc(C)c(CN2CCCCC2C(=O)Nc2ccc(Oc3cccnc3)cc2)c1C (stereo not drawn)	11µM*	nt	nt	-12%	?	-14%
Cc1ccc(Sc2ccc(NC(=O)CCl)cc2)cc1C	?	-5%	27	nt	28µM*	nt
COc1ccc(C(=O)Nc2ccc(NC(=O)c3cnccn3)cn2)cc1	13µM*	-5%	13	-14%	nt	-14%
COc1ccc(NC(=O)CSc2nc3c(c(=O)[nH]2)CN(Cc2ccccc2)CC3)cc1Cl	nt	nt	-3	10%	-7%	-2%
COC(=O)C1=C(C)N(Cc2ccccc2)C(=NCc2ccccc2)N[C@H]1c1ccccc1	?	2%	-70*	?	-25%	-25%
C[C@H](CO)N1C[C@H](C)[C@H](CN(C)C(=O)Nc2ccc(-c3cccs3)cc2)OCc2cnnn2CCCC1=O	nt	nt	-61*	-17%	-15%	-10%

Screening results deposited in PubChem BioAssay by National Center for Advancing Translational Sciences (NCATS).
